# Experimental data as given in PubChem BioAssay.
# For part of these data: Potency and affinity values are given separately. The source made the active and inactive calls.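 The calls were made as follows, unless noted: active = at least 20% inhibition of 6-phosphogluconate dehydrogenase activity; inactive = the rest.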 Peptide text beside a SMILES is read from it.
# Experiments:
# [1] = target: 6-phosphogluconate dehydrogenase, decarboxylating (Homo sapiens) (UniProt P52209); assay: 6PGD enzyme inhibitors, primary screen, biochemical, human, recombinant enzyme, NADPH absorbance (AID 1159550); conditions: recombinant 6PGD, NADPH absorbance 341 nm; at 10 µM; stronger effect = higher value
# [2] = differential killing of epithelial or mesenchymal cells, primary screen, imaging, PC-3E GFP, TEM4-18 mCherry, co-culture (AID 1345086;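 active = compounds killing one labelled cell type while sparing the other, by normalised counts and ratio limits, not self-fluorescent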;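 as to all read-outs here: cells exposed to compound for 72 h before imaging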;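 as to red/green cell ratio (normalised): normalised mesenchymal count divided by normalised epithelial count so high means epithelial killing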); conditions: imaging cell counts, at 1 µM; for red/green cell ratio (normalised): actives lie on both sides, counts scaled to control wells, 1 = unselective
# [3] = target: Mitogen-activated protein kinase 7 (Homo sapiens) (UniProt Q13164); assay: ERK5 transactivation activators in reporter cells, primary screen, cell-based, HTS (AID 1508626;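 active = luciferase signal above three times the same-plate solvent-only control wells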;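 also: luciferase driven by Gal4-ERK5 fusion binding five Gal4 sites before minimal TATA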); conditions: HeLa Gal4-ERK5 transactivation, 18 h, at 5 µM, stronger effect = higher value
# [4] = polyglutamine-triggered caspase-3 activation inhibitors, cell-based (AID 1583); conditions: polyglutamine-induced caspase-3 activation, cell assay; stronger effect = higher value;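 tested at 10 µM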
# [5] = suppressors of polyQ aggregation in yeast, 75Q-TubU reporter (AID 1593); conditions: Yeast 75Q polyglutamine aggregation reporter
# [6] = rescue of polyQ-huntingtin neuronal dysfunction in worms, whole organism, C. elegans mechanosensory neurons, N-terminal huntingtin (AID 1599); conditions: touch response, stronger effect = higher value
# [7] = inhibitors of mitochondrial cytochrome c release, biochemical, purified mitochondria (AID 1603); conditions: stronger effect = lower value;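 also: mouse liver mitochondria challenged with calcium chloride; signal normalized to the plate average as 100%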
# [8] = inhibitors of polyQ protein aggregation (AID 1604); conditions: polyglutamine-induced protein aggregation inhibition assay; stronger effect = higher value; tested at 2.5 µM
# [9] = enhancers of glutamate uptake in motor neurons, MN-1 cell line (AID 1612); conditions: MN-1 motor neuron cells, stronger effect = higher value;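 also: tested at 1 µM final; 0% = mean of DMSO vehicle wells on each plate; positive means more glutamate uptake than control and negative means less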
# [10] = suppressors of polyglutamine aggregation in yeast, 75Q-TubH (AID 1616); conditions: S. cerevisiae 75Q-TubH polyglutamine aggregation suppression; stronger effect = higher value
# [11] = liver-stage malaria parasite growth inhibition, primary screen, cell-based, HepG2, luciferase luminescence, HepG2 viability (AID 624349; in the data active = parasite load remaining mostly below about 12%, no sharp cut-off; inactive = mostly above about 10%;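 also: 100% = mean of DMSO negative control wells on the same plate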); conditions: P. berghei liver stage in HepG2, luciferase luminescence, concentration not given here; parasite load remaining: stronger effect = lower value; viability: measured here: HepG2 viability without parasites
# [12] = measured here: epithelial PC-3E GFP cell survival
# [13] = measured here: mesenchymal TEM4-18 mCherry cell survival
# Sequence of 6-phosphogluconate dehydrogenase, decarboxylating (Homo sapiens) (P52209 whole entry, looked up): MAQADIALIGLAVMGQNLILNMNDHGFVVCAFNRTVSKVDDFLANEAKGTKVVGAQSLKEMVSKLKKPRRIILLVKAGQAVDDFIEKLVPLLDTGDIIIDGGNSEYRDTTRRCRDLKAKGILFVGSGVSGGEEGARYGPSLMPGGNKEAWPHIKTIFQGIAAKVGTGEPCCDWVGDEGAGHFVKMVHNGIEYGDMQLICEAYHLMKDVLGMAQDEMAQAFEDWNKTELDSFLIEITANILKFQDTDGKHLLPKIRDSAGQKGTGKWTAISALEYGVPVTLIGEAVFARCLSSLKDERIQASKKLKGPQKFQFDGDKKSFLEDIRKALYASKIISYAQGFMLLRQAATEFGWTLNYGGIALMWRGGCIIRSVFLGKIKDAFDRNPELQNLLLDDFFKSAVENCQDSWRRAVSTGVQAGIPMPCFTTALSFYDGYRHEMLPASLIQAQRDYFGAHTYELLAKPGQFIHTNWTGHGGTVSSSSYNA
# Sequence of Mitogen-activated protein kinase 7 (Homo sapiens) (Q13164 whole entry, looked up, the tested form may be a part): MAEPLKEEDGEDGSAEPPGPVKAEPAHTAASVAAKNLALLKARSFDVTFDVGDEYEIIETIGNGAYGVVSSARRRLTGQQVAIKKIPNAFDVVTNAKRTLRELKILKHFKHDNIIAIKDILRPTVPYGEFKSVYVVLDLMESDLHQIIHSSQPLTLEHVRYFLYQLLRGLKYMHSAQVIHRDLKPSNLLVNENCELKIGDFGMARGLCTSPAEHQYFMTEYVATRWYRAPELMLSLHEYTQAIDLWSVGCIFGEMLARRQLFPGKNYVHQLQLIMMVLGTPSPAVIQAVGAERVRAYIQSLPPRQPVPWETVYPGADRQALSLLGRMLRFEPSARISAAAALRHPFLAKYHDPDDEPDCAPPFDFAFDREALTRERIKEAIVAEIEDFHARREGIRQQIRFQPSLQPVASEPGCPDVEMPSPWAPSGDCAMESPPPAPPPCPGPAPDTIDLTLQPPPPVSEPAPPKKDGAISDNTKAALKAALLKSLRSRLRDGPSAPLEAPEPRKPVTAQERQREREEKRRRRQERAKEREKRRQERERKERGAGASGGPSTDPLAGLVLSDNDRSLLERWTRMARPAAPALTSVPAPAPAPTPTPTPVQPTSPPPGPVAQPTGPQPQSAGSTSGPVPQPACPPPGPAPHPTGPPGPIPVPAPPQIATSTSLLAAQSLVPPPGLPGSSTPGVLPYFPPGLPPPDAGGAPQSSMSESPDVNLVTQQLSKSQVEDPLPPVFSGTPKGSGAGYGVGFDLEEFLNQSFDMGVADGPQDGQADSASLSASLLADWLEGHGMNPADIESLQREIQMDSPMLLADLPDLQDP
Structure (SMILES),inhibition [1],red/green cell ratio (normalised) [2],"normalised cell number [2, 12]","normalised cell number [2, 13]",luciferase signal [3],inhibition [4] [%],score [5],rescue above control [6],cytochrome c release ratio [7],inhibition of aggregation [8] [%],glutamate uptake change [9] [%],aggregation suppression score [10],parasite load remaining [11],viability [11] [%]
COc1c2ccoc2cc2oc(C)cc(=O)c12,12.5% (inactive),0.91 (inactive),1.19,1.08,52 AU (inactive),,,,,,,,,
COc1ccc2c(c1)O[C@@H]1COc3cc(OC)c(OC)cc3[C@@H]1C2=O,-2.95% (inactive),0.88 (inactive),0.9,0.79,68 AU (inactive),,,,,,,,,
CC(C)=CC1C(CO)C1(C)C (configuration not stated),2.26% (inactive),0.97 (inactive),0.97,0.94,68 AU (inactive),,,,,,,,,
Cc1cc(O)cc(O)c1C(=O)O,-6.2% (inactive),0.81 (inactive),1.09,0.88,124 AU (inactive),,,,,,,,,
CC(C)C[C@H](N)C(=O)N[C@@H](C)C(=O)O (H-Leu-Ala-OH),3.68% (inactive),0.74 (inactive),1.26,0.93,16 AU (inactive),,,,,,,,,
COc1c2ccoc2c(OC)c2oc(=O)ccc12,6.1% (inactive),1.06 (inactive),1.03,1.09,432 AU (active),,,,,,,,,
COc1cc(OC)c2ccc(=O)oc2c1,9.07% (inactive),1.1 (inactive),0.96,1.05,64 AU (inactive),-1.21,0.96,0.64,0.64,96.2,-7.62,0.869,128% (inactive),69.7
CC(C)=CCc1c2c(c3occ(-c4ccc(O)c(O)c4)c(=O)c3c1O)C=CC(C)(C)O2,10.7% (inactive),0.76 (inactive),1.03,0.78,108 AU (inactive),-8.52,-0.59,-11.4,1.28,45.6,0.58,-1.07,,
C[C@]12CCC3c4ccc(OS(=O)(=O)O)cc4CCC3C1CC[C@H]2O (some centres not stated),3.17% (inactive),0.87 (inactive),1.3,1.13,,8.2,1.49,11.3,0.9,68.5,-12.2,1.25,,
COC1(C)CCC2OC2(C)CCC2C1CC2(C)C (configuration not stated),10.7% (inactive),1.21 (inactive),0.76,0.91,80 AU (inactive),,,,,,,,,
